# Measurements as given in PubChem BioAssay.
# pEC50: −log10 of the molar value. Records with an inconclusive call do not appear. For some assays here: Measured potencies and affinities stand elsewhere. Calls of active or inactive are those of the source. No rule for the calls is given here.
# Key:
# [1] = blockers of polyQ-driven CASP3 activation – cell-based (AID 1583); conditions: polyglutamine-induced caspase-3 activation, cell assay; stronger effect = higher value;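 tested at 10 µM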
# [2] = molecular target: Huntingtin (Homo sapiens) (UniProt P42858); assay: mutant huntingtin aggregation blockers – QA1, dose response (AID 1584); conditions: in vitro mutant huntingtin aggregation assay; confirmation test; at 10 µM; stronger effect = lower value
# Chain of Huntingtin (Homo sapiens) (P42858 whole entry, looked up): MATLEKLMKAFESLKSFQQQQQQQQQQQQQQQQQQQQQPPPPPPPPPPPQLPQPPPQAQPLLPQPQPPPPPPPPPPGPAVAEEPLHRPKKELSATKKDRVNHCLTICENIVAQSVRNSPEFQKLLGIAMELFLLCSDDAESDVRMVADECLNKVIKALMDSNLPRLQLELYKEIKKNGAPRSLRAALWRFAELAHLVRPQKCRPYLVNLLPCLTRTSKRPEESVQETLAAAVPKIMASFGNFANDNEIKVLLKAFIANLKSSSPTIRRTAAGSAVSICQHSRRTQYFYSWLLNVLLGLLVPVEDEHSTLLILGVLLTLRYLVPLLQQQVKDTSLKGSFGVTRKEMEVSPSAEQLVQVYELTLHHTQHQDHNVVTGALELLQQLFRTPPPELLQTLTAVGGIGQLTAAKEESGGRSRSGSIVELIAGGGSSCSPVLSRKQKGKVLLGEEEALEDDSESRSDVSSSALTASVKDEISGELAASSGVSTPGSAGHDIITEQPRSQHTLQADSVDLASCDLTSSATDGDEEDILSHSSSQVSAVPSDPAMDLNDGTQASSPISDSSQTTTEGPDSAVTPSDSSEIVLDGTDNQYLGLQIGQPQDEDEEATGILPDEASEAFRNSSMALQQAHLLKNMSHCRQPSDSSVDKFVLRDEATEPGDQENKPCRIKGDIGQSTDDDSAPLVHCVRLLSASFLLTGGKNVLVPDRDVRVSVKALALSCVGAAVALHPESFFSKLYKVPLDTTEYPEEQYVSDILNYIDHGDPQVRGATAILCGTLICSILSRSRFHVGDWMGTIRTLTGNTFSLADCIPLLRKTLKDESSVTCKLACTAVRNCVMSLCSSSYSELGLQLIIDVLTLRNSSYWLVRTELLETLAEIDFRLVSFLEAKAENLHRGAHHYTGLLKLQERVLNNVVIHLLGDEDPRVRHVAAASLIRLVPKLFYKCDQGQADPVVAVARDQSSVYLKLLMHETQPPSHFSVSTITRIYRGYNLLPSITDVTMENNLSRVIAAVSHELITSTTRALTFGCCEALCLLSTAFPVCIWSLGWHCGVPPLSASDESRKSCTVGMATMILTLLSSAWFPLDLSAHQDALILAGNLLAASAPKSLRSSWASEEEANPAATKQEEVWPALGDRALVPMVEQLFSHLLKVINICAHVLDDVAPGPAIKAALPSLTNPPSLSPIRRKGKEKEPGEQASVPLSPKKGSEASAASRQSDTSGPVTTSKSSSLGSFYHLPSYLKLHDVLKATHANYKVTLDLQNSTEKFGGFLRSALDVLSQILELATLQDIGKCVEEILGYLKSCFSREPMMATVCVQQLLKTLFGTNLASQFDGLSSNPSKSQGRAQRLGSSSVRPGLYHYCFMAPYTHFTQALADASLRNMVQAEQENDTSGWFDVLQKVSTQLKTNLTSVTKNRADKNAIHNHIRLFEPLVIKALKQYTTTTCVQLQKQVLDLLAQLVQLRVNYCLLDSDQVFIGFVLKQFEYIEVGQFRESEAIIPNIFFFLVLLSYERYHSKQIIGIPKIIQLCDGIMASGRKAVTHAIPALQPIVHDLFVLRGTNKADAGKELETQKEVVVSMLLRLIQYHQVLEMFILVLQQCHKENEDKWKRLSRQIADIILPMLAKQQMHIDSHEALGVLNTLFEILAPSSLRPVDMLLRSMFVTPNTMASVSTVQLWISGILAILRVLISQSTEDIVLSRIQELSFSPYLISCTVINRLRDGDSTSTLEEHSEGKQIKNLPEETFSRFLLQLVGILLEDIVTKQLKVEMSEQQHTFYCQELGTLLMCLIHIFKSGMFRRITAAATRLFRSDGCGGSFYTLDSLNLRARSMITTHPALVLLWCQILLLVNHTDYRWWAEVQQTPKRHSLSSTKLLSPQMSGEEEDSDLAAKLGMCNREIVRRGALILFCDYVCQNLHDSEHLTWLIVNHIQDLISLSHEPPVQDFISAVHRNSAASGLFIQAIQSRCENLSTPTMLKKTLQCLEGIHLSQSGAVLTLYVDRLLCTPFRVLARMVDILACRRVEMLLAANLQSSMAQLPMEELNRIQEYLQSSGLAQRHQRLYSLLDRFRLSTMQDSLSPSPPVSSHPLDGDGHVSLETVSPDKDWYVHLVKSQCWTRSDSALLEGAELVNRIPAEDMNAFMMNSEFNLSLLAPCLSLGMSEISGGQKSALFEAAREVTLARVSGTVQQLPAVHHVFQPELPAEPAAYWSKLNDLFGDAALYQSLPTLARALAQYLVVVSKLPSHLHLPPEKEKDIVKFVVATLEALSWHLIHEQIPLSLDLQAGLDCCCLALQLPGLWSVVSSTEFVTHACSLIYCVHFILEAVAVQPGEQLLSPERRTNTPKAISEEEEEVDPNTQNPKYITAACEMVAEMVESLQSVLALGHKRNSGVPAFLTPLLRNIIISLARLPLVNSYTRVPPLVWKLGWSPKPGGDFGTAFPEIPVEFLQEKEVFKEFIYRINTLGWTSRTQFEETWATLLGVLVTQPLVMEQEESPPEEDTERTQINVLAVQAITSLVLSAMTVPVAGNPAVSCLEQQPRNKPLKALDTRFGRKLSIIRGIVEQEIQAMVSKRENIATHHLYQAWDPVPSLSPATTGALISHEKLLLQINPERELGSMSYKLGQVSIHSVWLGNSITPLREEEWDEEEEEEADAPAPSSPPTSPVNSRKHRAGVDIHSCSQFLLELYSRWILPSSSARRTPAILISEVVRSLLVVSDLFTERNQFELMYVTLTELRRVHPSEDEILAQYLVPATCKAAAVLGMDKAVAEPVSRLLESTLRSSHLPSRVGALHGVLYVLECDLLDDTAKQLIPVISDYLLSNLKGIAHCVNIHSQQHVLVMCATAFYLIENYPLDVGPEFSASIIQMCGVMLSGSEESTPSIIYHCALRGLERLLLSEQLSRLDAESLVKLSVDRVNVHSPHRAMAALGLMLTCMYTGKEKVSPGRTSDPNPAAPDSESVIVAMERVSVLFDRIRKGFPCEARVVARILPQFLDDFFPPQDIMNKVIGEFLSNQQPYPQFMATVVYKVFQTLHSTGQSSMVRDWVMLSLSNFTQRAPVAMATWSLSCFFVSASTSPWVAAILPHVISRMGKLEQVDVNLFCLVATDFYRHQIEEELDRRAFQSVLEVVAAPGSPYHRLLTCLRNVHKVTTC
# [3] = blockers of biotin-polyQ monomer incorporation into aggregates – biochemical, solid-phase synthetic aggregates, QA3 (AID 1585); conditions: polyQ aggregate elongation; EC50: measured here: elongation inhibition potency; inhibition: at 100 µM, stronger effect = higher value
# [4] = yeast 75Q aggregation reduction – 75Q-TubU reporter (AID 1593); conditions: Yeast 75Q polyglutamine aggregation reporter
# [5] = blockers of cytochrome c efflux from mitochondria – biochemical, purified mitochondria (AID 1603); conditions: stronger effect = lower value;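 also: mouse liver mitochondria challenged with calcium chloride; signal normalized to the plate average as 100%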
# [6] = polyglutamine aggregate formation blockers (AID 1604); conditions: polyglutamine-induced protein aggregation inhibition assay; stronger effect = higher value; tested at 2.5 µM
# [7] = restoration of touch response, mutant HTT neurons – whole organism, C. elegans mechanosensory neurons, N-terminal huntingtin (AID 1599); conditions: C. elegans polyQ-huntingtin mechanosensory neurons, stronger effect = higher value
SMILES,inhibition [1],aggregation ratio [2],pEC50 [3],inhibition [3],score [4],cytochrome c release ratio [5],inhibition of aggregation [6],rescue above control [7]
C=Cc1c(C)c2cc3[nH]c(cc4nc(cc5nc(cc1[nH]2)C(C)=C5CCC(=O)O)C(CCC(=O)O)=C4C)c(C)c3C=C,39.5%,0.595,3.97,59% (active),0.75,1.37,77.5%,–
CCCOc1ccc2nc(NC(=O)OC)[nH]c2c1,0.98%,–,–,–,1.01,0.9,22.1%,0
Cc1cccc(N(C)C(=S)Oc2ccc3ccccc3c2)c1,-3.4%,–,–,–,-1.43,0.96,57.4%,-1.37
CCCN(CCC)C(=O)C(CCC(=O)O)NC(=O)c1ccccc1 (configuration not stated),14.9%,–,–,–,1.14,1.15,68.3%,-3.65
CCCc1ncc(C[n+]2ccccc2C)c(N)n1,-2.36%,–,–,–,1.6,0.95,84.8%,-0.43
CCN(CC)CCOc1ccc(/C(=C(\Cl)c2ccccc2)c2ccccc2)cc1,-2.8%,–,–,–,-0.01,4.67,46.5%,11.2
COc1ccc(CN(CCN(C)C)c2ncccn2)cc1,10.6%,–,–,–,1.36,1.27,22.2%,1.69
NC(=O)c1ncn([C@@H]2O[C@H](CO)[C@@H](O)[C@H]2O)n1,21%,–,–,–,1.56,1.02,21.6%,-2.31
OC[C@H]1O[C@@H](O[C@@H]2[C@@H](CO)O[C@](O)(CO)[C@H]2O)[C@H](O)[C@@H](O)[C@H]1O,-7.91%,–,–,–,1.23,1.19,51.2%,-9.67
Nc1nccs1,9.3%,–,–,–,1.44,0.95,30.7%,-9.08
CC1(C)S[C@@H]2[C@H](NC(=O)[C@H](N)c3ccccc3)C(=O)N2[C@H]1C(=O)O,14.1%,–,–,–,1.62,1.35,80.3%,-3.83
Cn1c(=O)c2c(ncn2C)n(C)c1=O,5.72%,–,–,–,1.32,1.5,74.9%,4.29
Cn1cnc2c1c(=O)[nH]c(=O)n2C,30.4%,–,–,–,1.43,0.76,28.1%,-0.5
O=C(O)P(=O)(O)O,-16.3%,–,–,–,1.28,0.68,30.6%,9.34
CCO/C([O-])=N/c1c[n+](N2CCOCC2)no1,-3.16%,–,–,–,1.13,0.83,36.6%,3.21
NCCCC(=O)O,15.3%,–,–,–,1.12,0.87,18.5%,-4.87
Cc1cc(-c2ccccc2)nnc1NCCN1CCOCC1,7.39%,–,–,–,1.28,1.03,66.7%,5.33
CNC[C@H](O)c1cccc(O)c1,-27.4%,–,–,–,1.21,0.84,47.4%,-6.19

SMILES,inhibition [1],aggregation ratio [2],pEC50 [3],inhibition [3],score [4],cytochrome c release ratio [5],inhibition of aggregation [6],rescue above control [7]
CCC1(C)CC(=O)NC1=O (configuration not stated),3.06%,–,–,–,1.25,1.3,4.76%,1.02
Cc1cc(CC(=O)O)n(C)c1C(=O)c1ccc(Cl)cc1,-20.4%,–,–,–,0.85,0.92,83.3%,20.8
C[N+](C)(C)CCCCCC[N+](C)(C)C,1.59%,–,–,–,1.14,0.92,72.2%,-10.3
Nc1ccc(C(=O)O)c(O)c1,-17.6%,–,–,–,1.08,1.48,88.8%,7.16
O=C(O)c1ccc(S(=O)(=O)N(Cl)Cl)cc1,18.5%,–,–,–,1.25,0.74,56.3%,8.13
Cc1cc(=O)[nH]c(=S)[nH]1,-32.8%,–,–,–,1.08,0.82,69.4%,-4.23
O=C1OC(c2ccc(O)cc2)(c2ccc(O)cc2)c2ccccc21,-3.42%,–,–,–,1.29,4.22,70.1%,8.67
CCCCCC(C)N (configuration not stated),-8.68%,–,–,–,1.2,1.02,-9.09%,1.21
CC(=O)OCC(COC(C)=O)OC(C)=O,0.15%,–,–,–,1.44,1.1,72.7%,-1.97
Nc1ccc(S(=O)(=O)Nc2cnc3ccccc3n2)cc1,26.1%,–,–,–,1.42,1.1,22.7%,9.63
COc1cc(NS(=O)(=O)c2ccc(N)cc2)ncn1,-4.01%,–,–,–,1.09,0.96,88.9%,33.1
CC(C)(C)CC(C)(C)c1ccc(O)c(Cc2ccc(Cl)cc2Cl)c1,42%,–,–,–,-0.61,0.8,71.9%,-2.34
CCN1CCCC(OC(=O)C(c2ccccc2)c2ccccc2)C1 (configuration not stated),7.55%,–,–,–,1.33,1.06,23.6%,-11.5
CN(C)CCCN1c2ccccc2Sc2ccc(C(F)(F)F)cc21,30.2%,–,–,–,1.13,0.7,76%,19.8
Nc1ccc(C(=O)NCC(=O)O)cc1,5.11%,–,–,–,1.21,1.41,83.6%,11.2
CC(=O)N(O)CCCCCNC(=O)CCC(=O)N(O)CCCCCNC(=O)CCC(=O)N(O)CCCCCN,-1.64%,–,–,–,0.93,0.93,63.2%,-3.69
Oc1ccc(Cl)c2cccnc12,19.1%,–,–,–,-0.02,0.81,63.5%,-0.67
NC(=O)c1ccccc1O,-13.1%,–,–,–,1.55,0.7,78.1%,9.08
